Compounds with a hit are over-represented: about 9.4% of the library has one in this group of screens.
ELG1 DNA repair: inhibitors of ELG1-dependent DNA repair in HEK293T cells; HEK293T ELG1-luciferase reporter, luminescence, 16 h; DNA damage induced by 5-fluorouridine; Potency, µM (highest dose often 46.1 µM), usual class: inhibitors; AID 504467; hit rate 2.3% among 330,000; also: nearly all actives have a fitted effect of over 55% in size
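Cells (2,000 per well) received 5-fluorouridine plus test compound or DMSO and were incubated 16 hr at 37 °C, 5% CO2. Luciferase activity was read by luminescence 30 min after ONE-Glo addition; signal suppression marked inhibition of damage-induced ELG1 function.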
FLuc modulator: inhibits or activates purified firefly luciferase, miR-21 counter-screen; purified FLuc, Km substrates, luminescence inhibition; hit rate 6.9% among 360,000; AID 588342; Potency, µM (doses to about 57.5 µM), actives largely listed as inhibitors; P08659; also: nearly all actives have a fitted effect of over 55% in size
Target sequence (P08659 whole entry, looked up): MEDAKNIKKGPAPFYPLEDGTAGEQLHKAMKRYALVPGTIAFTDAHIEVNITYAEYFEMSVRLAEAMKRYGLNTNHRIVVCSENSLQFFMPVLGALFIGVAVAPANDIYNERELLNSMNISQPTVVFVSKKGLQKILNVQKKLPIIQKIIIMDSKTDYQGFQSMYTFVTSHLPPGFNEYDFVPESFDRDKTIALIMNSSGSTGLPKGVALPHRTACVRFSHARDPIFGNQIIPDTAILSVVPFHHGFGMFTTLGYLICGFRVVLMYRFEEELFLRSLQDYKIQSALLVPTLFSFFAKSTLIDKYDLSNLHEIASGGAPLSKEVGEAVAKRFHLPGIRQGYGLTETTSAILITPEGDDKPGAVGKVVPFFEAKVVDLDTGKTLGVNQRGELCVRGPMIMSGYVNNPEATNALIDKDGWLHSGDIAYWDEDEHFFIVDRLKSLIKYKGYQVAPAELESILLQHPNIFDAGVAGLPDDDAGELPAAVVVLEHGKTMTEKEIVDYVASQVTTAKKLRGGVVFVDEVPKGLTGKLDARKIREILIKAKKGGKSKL
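Purified P. pyralis luciferase (10nM final) with 10uM D-luciferin and 10uM ATP (Km levels) in 50mM Tris acetate pH 7.5, 10mM Mg acetate, 0.01% Tween-20, 0.05% BSA; qHTS 6-point titration, ~60 µM downward; luminescence read.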
SMN2 splice up: enhancers of SMN2 splice variant expression | HEK293 SMN2-luciferase splicing reporter, luminescence, 30-36 h | Potency, µM (series often up to 46.1 µM), most hits filed as activators | hit rate 2.8% among 210,000 | AID 1458; also: nearly all actives have a fitted effect of over 55% in size
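qHTS luciferase splicing reporter: luminescence rises when SMN2 exon 7 is included in transfected HEK293 cells. Compound exposure lasted 30-36 h at 37C, with 4.5 mM final sodium butyrate as control, followed by a ONE-Glo read.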
NPC1 prom act: activates the NPC1 promoter; Huh7 NPC1 promoter luciferase reporter, 24 h; Potency, µM (doses to about 9.22 µM), hits mostly activators; hit rate 2.4% among 320,000; AID 485313; also: nearly all actives have a fitted effect of over 60% in size
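Quantitative HTS used a cell-based reporter: Huh7 cells stably bearing the NPC1 promoter upstream of luciferase were treated with compounds for 24 h, and promoter activation was read as luminescence.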
Rab9 prom act: activators of Rab9 promoter. Huh7 Rab9 promoter-luciferase reporter, luminescence, 24 h. Potency, µM (top dose mostly 9.22 µM), hits mostly activators. hit rate 2.8% among 320,000. AID 485297; also: nearly all actives have a fitted effect of over 60% in size
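Quantitative HTS format; Huh7 Rab9-luciferase reporter cells (1500/well) receive compound 2 h post-plating, incubate 24 h at 37 °C, then get luciferase reagent for 10 min before luminescence reading.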
ELG1 genotox: genotoxicity induction in ELG1-luciferase HEK293T cells. HEK293T ELG1-luciferase reporter, luminescence, 16 h. Potency, µM (series often up to 46 µM), most hits filed as activators. hit rate 1.3% among 330,000; also: nearly all actives have a fitted effect of over 60% in size
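HEK293T cells expressing luciferase-tagged ELG1 were treated with compound or DMSO for 16 hr at 37°C. Luciferase activity was then read after 30 min with ONE-Glo at room temperature; rising signal flags genetic stress.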
Hits are given with their value; - = inactive; ? = inconclusive; . = not tested or not shown; [ ] = dose if it differs, or a comment. Calls follow the shape of the dose curve; as a rule, active = well fitted curve in the direction sought with a large enough effect; inconclusive = small, poorly fitted or top-dose-only effect, or another doubt; inactive = no such curve, though single readings can be large; an effect the other way counts as inactive or inconclusive.

SMILES	ELG1 DNA repair	FLuc modulator	SMN2 splice up	NPC1 prom act	Rab9 prom act	ELG1 genotox
Cc1ccc(CN2CC(C(=O)Nc3ccncc3)CC2=O)cc1 (stereo unspecified)	-	-	.	-	-	-
COCC(C)OC(=O)C(C#N)c1nc2ccccc2nc1N1CCN(Cc2ccccc2)CC1 (stereo unspecified)	20.6µM	-	-	-	-	-
CC(=O)Nc1ccc(SCCCC(=O)c2ccccc2)cc1	?	24µM	.	?	?	?
CCSc1nc(N)c2c(C)c(C)sc2n1	?	?	-	-	-	-
CC(C)(C)c1ccc(-c2noc(CNC(=O)c3ccco3)n2)cc1	-	15µM	.	-	-	-
COCc1c(C(=O)N2CCN(S(=O)(=O)c3ccccc3Cl)CC2)oc2ccccc12	10µM	-	.	-	-	-
COc1ccc(C2=C/C(=C\c3ccccc3OC(C)=O)C(=O)O2)cc1	-	?	.	-	-	-
O=[N+]([O-])c1cccc(-c2ccc(C(=S)N3CCOCC3)o2)c1	?	3µM	11µM	2.8µM	1.1µM	?
CCOC(=O)c1ccccc1NC(=O)CSc1nccn1Cc1ccco1	.	-	.	.	.	.
CCCOc1ccc(N2C(=O)CC(N3CCC(c4nc5ccccc5o4)CC3)C2=O)cc1 (stereo unspecified)	-	-	-	-	-	-
Cc1ccc(NC(=O)Nc2nnc(N(CC(C)C)CC(C)C)s2)cc1Cl	.	-	.	.	.	.
Cc1ccc2sc(NC(=O)c3ccc4c(c3)OCCO4)nc2c1C	.	2.7µM	.	.	.	.
CCC(C)NC(=S)Nc1ccccc1 (stereo unspecified)	?	-	.	-	-	-
COc1ccc2oc(C(=O)Nc3ccc(C)cn3)c(C)c2c1	?	1.9µM	.	2.5µM	3.2µM	5.8µM
Cc1cccc(N2CSC3=C(C#N)C(c4ccc(C)o4)CC(=O)N3C2)c1 (stereo unspecified)	?	17µM	-	-	-	?
COc1cc(/C=C2\N=C3CCCCCN3C2=O)ccc1O	?	17µM	?	-	-	?
COc1cc2c(cc1OC)CN(C(=O)c1cc(S(=O)(=O)N3CCOCC3)c(Cl)cc1Cl)CC2	-	-	.	-	-	-
COc1ccc(NC(=O)C(Cc2ccccc2)NS(=O)(=O)c2ccc3c(c2)CCN3C(C)=O)cc1 (stereo unspecified)	.	-	-	.	.	.
O=c1c2cn[nH]c2[nH]c(=S)n1-c1ccccc1	-	-	-	-	-	-
CCOc1ccc(S(=O)(=O)Nc2ccc3c(c2)N(C(C)=O)CCC3)cc1	.	-	.	.	.	.
CC(C)(C)c1csc(NC(=O)Cc2cccs2)n1	-	15µM	-	-	-	-
CC1=C(C(=O)OC2CCCC2)C(c2ccccc2Cl)CC(=O)N1 (stereo unspecified)	.	-	-	.	.	.
N/C(=N\N=C\c1ccc(Br)o1)c1nonc1N	?	12µM	.	2.5µM	1.3µM	?
COc1ccc(-c2cc3c(=O)n(CC(=O)N4CCCCC4)ncn3n2)cc1	?	?	.	-	-	-
CCOc1ccc(-n2c(=O)c3c(C)c(C(=O)N(C)C)sc3n(CC(=O)Nc3c(C)cc(C)cc3C)c2=O)cc1	.	-	.	.	.	.
SMILES	ELG1 DNA repair	FLuc modulator	SMN2 splice up	NPC1 prom act	Rab9 prom act	ELG1 genotox
Cc1nnc(NC(=O)Nc2cccc(Cl)c2)s1	-	?	-	?	?	-
CCC(=O)Nc1ccc2c(c1)ncn2-c1ccccc1C	-	-	-	-	-	-
Cc1cccc(N2CCN(C(=O)c3cnn(-c4ccccc4)c3C3CCN(C(=O)OC(C)(C)C)CC3)CC2)c1C	.	-	.	.	.	.
c1cncc(-c2nc(-c3cccs3)cs2)c1	?	27µM	-	-	-	-
COc1cc(C(=O)NCCOc2ccccc2)cc(OC)c1OC	-	-	.	-	-[1.84 µM]	-
Cc1nc(C)c(-c2csc(Nc3cccnc3)n2)s1	?	12µM	?	-	-	?
Cc1cc(N/N=C2/CCCc3ccccc32)nc2ccccc12	?	7.6µM	-	-	?	-
CCOc1ccc(CNc2nc3nc(C)c(Cc4ccccc4)c(=O)n3[nH]2)cc1	.	-	-	.	.	.
O=C(Nc1nccs1)c1ccc(S(=O)(=O)NCC2CCCCC2)cc1	-	-	-	-	-	-
Cc1ccc2c(c1)cc1c(=O)n(CC(=O)NC3CCCCC3)nc(C)n12	.	-	-	.	.	.
Cc1cc2sc3ccccc3c(=O)c2c(C)c1O	?	8.49µM	.	-	-	-
Nc1ccc(O)c2c(=O)cc(-c3ccccc3Cl)oc12	?	2.7µM	11µM	2.8µM	2.8µM	?
O=C(CSc1nnc2[nH]c(=O)cc(-c3ccccc3)n12)Nc1ccc(OC(F)(F)F)cc1	.	2.4µM	.	.	.	.
CCN(CC)C(=O)CSc1ncnc2c(-c3cccs3)nsc12	?	-[2.3 µM]	-	?	3.2µM	-
O=C1Oc2ccccc2C(=O)/C1=C\N1C(=O)N/C(=C\c2ccccc2O)C1=O	.	.	-[9.22 µM]	.	.	.
C/C(=N\NC(=O)c1ccc(O)cc1O)c1cccnc1	?	9.53µM	.	-	?	-
Cc1ccc(-c2nn(-c3ccccc3)cc2/C=N/NC(=O)c2ccncc2)o1	?	12µM	14µM	-	-	?
CC1=NN(c2cccc(F)c2)C(=O)/C1=C/c1ccc(N(C)C)cc1	-	5.36µM	.	-	-	-
CC(/C=C/c1ccccc1)=N\NC(=O)CSc1ccccn1	-	?	-	-	-	-
CC1=NN(c2ccccc2)C(=O)C1N=Nc1ccc(N)cc1 (stereo unspecified)	-	?	-	-	-	-
CN(C)Cc1ccccc1-c1cc(N(C)C)ncn1	.	.	-	.	.	.
CC(C)c1ccc(OCC(=O)Nc2ccc(S(=O)(=O)Nc3ncccn3)cc2)cc1	.	9.5µM	-	.	.	.
Cc1nc2cc(-c3ccccc3)sc2c(=O)n1N	?	0.67µM	1.4µM	?	?	-
CCOC(=O)c1cnn(-c2cc(Oc3ccccc3)ncn2)c1N	-	-	-	-	-	-
CCOC(=O)c1cc(C)n(CC2CCC(C(=O)Nc3ccc(C(C)=O)cc3)CC2)c1C (stereo unspecified)	.	-	.	.	.	.
CCOC(=O)c1c(NC(=O)c2ccc(N3C(=O)[C@@H]4[C@H](C3=O)[C@H]3C=C[C@@H]4C3)cc2)sc2c1CCCC2	?	-	-	-	-	-
Cc1ccc(NC(=O)COC(=O)c2ccccc2-c2nc3ccccc3s2)c(C)c1	?	-	-	-	-	-
O=C(/C=C/c1cccc(O)c1)c1ccc(N2CCOCC2)cc1	?	1.2µM	.	?	?	-
COc1cccc(CC(=O)NCc2ccc3c(c2)CCN3C(C)=O)c1	.	-	.	.	.	.
